Assay outcomes as filed in PubChem BioAssay.
aSyn UTR act = Activators via SNCA 5'UTR binding, MLPCN | activity score, % (tested at 7.5 µM), hits read low | 300,000 compounds, 7.1% hits | alpha-synuclein 5'UTR reporter, activators screen | AID 1814; in the data active means activity score below about -60%
An asterisk follows results filed as active. A selection follows.

SMILES | aSyn UTR act
CCOC(=O)c1ccc2nc(NC(C)=O)sc2c1 | -126.4*
Cc1ccc(NC(=O)C(=O)Nc2ccccn2)cc1 | 71.0
O=C(CCC1CCCC1)Nc1ccc(Br)cn1 | -196.6*
CSc1ccc(/C=C/C(=O)c2ccc(O)cc2)cc1 | -172.0*
CN(Cc1ccc(F)cc1)C(=O)CCc1nnc(-c2ccccc2)o1 | -90.5*
NC(=O)C1=C[C@H](C2CCCCC2)C[C@H](OCc2ccc(CO)cc2)O1 | -98.3*
COC(=O)c1cnc(Oc2ccc(NC(=O)NC(=O)c3ccccc3Cl)cc2)cc1C(F)(F)F | -62.7*
S=c1[nH]nc(-c2ccc(Cl)cc2Cl)n1-c1ccccc1 | -198.9*
O=C(Nc1ccc2oc(-c3ccc(F)cc3)nc2c1)c1ccccc1F | -113.5*
COc1cc(OC)cc(C(=O)O/N=C(\N)c2ccncc2)c1 | -67.8*
COc1ccc2nc(N(CCN(C)C)C(=O)c3ccc4c(c3)OCCO4)sc2c1 | -72.3*
Cc1cc(SCC(=O)N/N=C/c2ccc(O)c(O)c2O)c(C)cc1Br | 67.5
Cc1cc(=O)oc2cc(NC(=O)c3ccccc3OC(F)F)ccc12 | -113.7*
C/C(=N\Nc1ccc(C(=O)O)cc1)c1nc2ccccc2n1C | -148.1*
Cc1cc(NC(=O)c2ccco2)ncc1NC(=O)Cc1ccccc1 | -118.5*
Cc1ccc(C(CC(=O)c2ccco2)SCCO)cc1 (stereo unspecified) | -90.2*
COc1ccccc1C(=O)Nc1ccc2ccccc2c1 | -87.8*
Cc1cc(C)c2c(N)c(C(=O)Nc3ccccc3F)sc2n1 | -157.4*
Cc1ccc(C)c(NC(=O)c2cc(-c3ccccc3O)n[nH]2)c1 | -198.4*
COc1ccc(NC(=O)c2cc(-c3ccccc3Cl)on2)cc1OC | -96.1*
CC(C)c1ccc(NC(=O)C2CC3CCC2C3)cc1 (stereo unspecified) | -197.0*
O=C(Cc1ccc(Br)cc1)N1CCc2ccccc2C1 | -145.0*
CCCS(=O)(=O)c1nc(S(=O)(=O)c2ccc(C)cc2)c(N2CCOCC2)s1 | -61.8*
O=C(COc1ccccc1-c1ccccc1)N/N=C/c1cccc2ccccc12 | 75.3
O=C(Nc1nc2ccccc2[nH]1)c1ccccc1O | -73.8*
SMILES | aSyn UTR act
O=C1c2cccc3c(N4CCCCC4)ccc(c23)C(=O)N1c1cccc(O)c1 | -77.6*
CCOc1cc(/C=C2/NC(=O)N(CC(=O)OC)C2=O)ccc1O | -66.0*
CC(=O)Nc1ccc(NC(=O)/C(Cl)=C/c2ccccc2)cc1 | -117.5*
Cc1ccc(NC(=O)c2ccccc2F)nc1 | -87.7*
CC(=O)Nc1cccc(-c2csc(Nc3ncccn3)n2)c1 | -169.8*
Cc1c(-c2ccccc2)[n+](=O)c(-c2ccc(Br)cc2)c(C)n1[O-] | -101.7*
COc1ccccc1-c1nc(-c2ccc(Br)o2)no1 | -95.3*
CCCCSc1nnc(-c2c[nH]c3ccccc23)n1C | -135.4*
CC1CC(C)CN(CCCNC(=O)c2ccc3nc(N4CCCCC4)sc3c2)C1 (stereo unspecified) | -273.4*
CCc1ccn2cc(-c3ccc4c(c3)OCO4)nc2c1 | 107.0
Oc1ccc(/C(Cc2ccc3ccccc3n2)=N\Nc2ccccc2)c(O)c1 | -89.7*
C=CCSc1ncc(-c2ccccc2)cn1 | -159.7*
O=C(CSc1ccccn1)Nc1nc2ccccc2s1 | -62.6*
COc1ccccc1NC(=O)c1ccc([N+](=O)[O-])o1 | -98.1*
O=C(Nc1cccc2nsnc12)c1ccc2c(c1)OCO2 | -109.7*
Cc1oc(-c2ccc3c(c2)OCCO3)cc1C(=O)NCC(=O)O | -126.1*
C/C(=N\NC(=O)c1cccs1)c1ccc2c(c1)OCO2 | -74.2*
CC(C)(C)n1ncc2c(=O)n(CC(=O)c3ccc(Cl)cc3)cnc21 | -196.6*
Nc1nc(CSc2nc3ccccc3[nH]2)cs1 | -76.3*
C(=N\NC1=Nc2cccc3cccc1c23)/c1ccccc1 | -255.7*
Cc1cc(C(=O)CN2C(=O)c3ccccc3S2(=O)=O)c(C)n1CC1CCCO1 (stereo unspecified) | 110.8
CCN(C(=O)CSc1nnc(Cn2nnc3ccccc32)o1)c1nc(-c2ccccc2)cs1 | -105.0*
Cc1c(C)c2ccc(OCC(=O)Nc3ccccn3)c(C)c2oc1=O | 109.5
Cc1cc(C)nc(NC(=O)CSc2nc3ccccc3s2)n1 | -203.1*
O=C(O)c1ccc(N=Nc2c(O)[nH]c3cc(Cl)ccc23)cc1 | -294.4*
SMILES | aSyn UTR act
CS(=O)Cc1cc(Sc2ccccc2)nc(-c2cccnc2)n1 (stereo unspecified) | -65.7*
Cc1nc2ccc(NC(=O)Cc3ccsc3)cc2s1 | -108.2*
O=C(Nc1sc2c(c1C(=O)O)CCCC2)c1ccc(F)cc1 | -93.6*
Cc1ccnc(NC(=O)CCC2CCCCC2)c1 | -193.3*
COc1ccccc1NC(=O)NC(=O)c1ccccc1 | -136.9*
CCOC(=O)c1sc(NC(=O)c2ccccc2)cc1C | -180.8*
C/C(=N/NC(=O)c1ccccc1)C1=C(O)CC(C)(C)CC1=O | -94.9*
Cc1sc(NC(=O)c2ccccc2)c(C#N)c1-c1ccccc1 | -141.3*
COc1ccc2c(c1)CCc1c(C(=O)N3CCCCCC3)noc1-2 | -63.8*
